Measurements taken from PubChem BioAssay AID1851 (National Center for Advancing Translational Sciences (NCATS), 2009).
Among all 16,000 compounds or so, about 5,100 (32%) were called active. Inconclusive results (about 25%) are left out. The list shows a part of the results. A number with no mark means an inactive call. Calls follow the shape of the dose curve; as a rule, active = well fitted curve in the direction sought with a large enough effect; inconclusive = small, poorly fitted or top-dose-only effect, or effect the other way; inactive = no such curve, though single readings can be large or run the other way.
% is scaled to controls: 0 for no effect and ±100 for the full control effect.

What follows are molecules tested against Cytochrome P450 3A4 (Homo sapiens) (UniProt P08684) (assay: Cytochrome panel assay with activity outcomes). Details: recombinant CYP, pro-luciferin dealkylation, luminescence, p450-cyp3a4; series mostly up to 57.1 µM; activity, negative = inhibition: at the top concentration.
Cytochrome P450 3A4 (Homo sapiens), sequence (P08684 whole entry, looked up): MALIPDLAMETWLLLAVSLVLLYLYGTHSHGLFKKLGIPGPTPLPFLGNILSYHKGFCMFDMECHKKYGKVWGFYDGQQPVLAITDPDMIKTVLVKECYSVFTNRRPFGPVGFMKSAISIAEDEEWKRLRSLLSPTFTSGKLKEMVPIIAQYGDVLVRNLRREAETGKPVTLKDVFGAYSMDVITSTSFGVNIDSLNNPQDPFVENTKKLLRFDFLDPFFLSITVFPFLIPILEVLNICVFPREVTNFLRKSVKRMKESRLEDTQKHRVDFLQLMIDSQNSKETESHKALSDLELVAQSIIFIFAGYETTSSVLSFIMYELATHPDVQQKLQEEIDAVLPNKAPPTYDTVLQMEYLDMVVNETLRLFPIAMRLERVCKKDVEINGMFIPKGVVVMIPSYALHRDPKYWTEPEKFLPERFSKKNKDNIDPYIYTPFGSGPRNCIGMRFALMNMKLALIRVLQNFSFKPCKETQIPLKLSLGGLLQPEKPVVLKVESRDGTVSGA
For `CN1CCCN(C2C3CC4CC(C3)CC2C4)CC1` (configuration not stated), the “activity, negative = inhibition” value was -0.38%.
For `O=C(Nc1cccc(NC(=O)c2ccc(-c3cccc(Br)c3)o2)c1)c1ccco1`, the AC50 was 5.01 µM (active).
With `CCC1NC(=S)N(C2CCCCC2)C1=O` (configuration not stated) the “activity, negative = inhibition” value was -22.3%.
With `O=C(Nc1ccc2oc(=O)c(C(=O)O)cc2c1)Oc1ccccc1` the “activity, negative = inhibition” value was -5.24% [at 11.4 µM].
With `CCCN1C(=O)/C(=C/c2ccc(C)s2)SC1=Nc1ccc(OC)cc1` the AC50 was 14.1 µM (active).
`CC(=O)NN1C(=O)/C(=C\c2ccc(C)cc2)SC1=S` was tested, and the “activity, negative = inhibition” value was -28%.
With `N#Cc1ccccc1-c1ccc2ncnc(NC3CC3)c2c1` the AC50 was 2 µM (active).
Molecule `CC[C@H](Cc1c(I)cc(I)c(N)c1I)C(=O)O` has an activity, negative = inhibition of -23.4% [at 25.6 µM].
For `CCOc1ccccc1NC(=O)C1=C(C)NC(=O)NC1c1cccc(OC)c1OC` (configuration not stated), the AC50 was 3.98 µM (active).
`COc1cccc(C2NC(c3cccc(OC)c3O)C(C)C(=O)C2C)c1O` (configuration not stated) was tested, and the AC50 was 12.6 µM (active).
For `O=C(CCS(=O)(=O)c1cccc2nsnc12)NC1CCCCC1`, the AC50 was 5.01 µM (active).
For `O=C(CN(CC1CCCO1)C(=O)CNS(=O)(=O)c1ccc(Cl)cc1)NCCc1ccccc1` (configuration not stated), the AC50 was 11.2 µM (active).
`FC(F)(F)c1nc(N2CCCC2)ncc1-c1nnnn1-c1ccccc1` showed an activity, negative = inhibition of 21% [at 2.29 µM].
`Cn1cccc1C(=O)N1CCC[C@@]2(CCN(c3ccccc3)C2)C1` was tested, and the AC50 was 10 µM (active).
For `O=S(=O)(CC(O)COc1ccccc1Cl)c1ccccc1` (configuration not stated), the activity, negative = inhibition was -5.32% [at 11.4 µM].
With `Cn1c(=O)cc(SCC(=O)NCCCN2CCOCC2)c2ccc(Cl)cc21` the AC50 was 7.94 µM (active).
For `CS(=O)(=O)Nc1cccc(-c2cncnc2Nc2ccc(F)cc2)c1`, the AC50 was 0.316 µM (active).
Work on `O=P(O)(O)O[C@@H]1O[C@H](CO)[C@@H](O)[C@H](O)[C@@H]1O` yielded an activity, negative = inhibition of -3.16% [at 11.4 µM].
In the case of `COc1ncc2nc(-c3ccc(Cl)cc3)c(=O)n(C[C@H]3CCCO3)c2n1`, the AC50 is reported as 10 µM (active).
With `CCN1CCCC1CNC(=O)CSCc1nc(-c2ccccc2C)oc1C` (configuration not stated) the AC50 was 6.31 µM (active).
In the case of `COC(=O)[C@@H]1CC[C@H](C)[C@@H](c2ccc(C)cc2)N1C(=O)c1ccc(/C=N\O[C@@H]2O[C@H](COC(C)=O)[C@H](OC(C)=O)[C@H](OC(C)=O)[C@H]2OC(C)=O)cc1`, the “activity, negative = inhibition” value is reported as -14.4% [at 11.4 µM].
With `CCOC(=O)CSC1=C(C#N)C(C)C2=C(CCCC2=O)N1` (configuration not stated) the “activity, negative = inhibition” value was -26.3%.
For `CCCCN(C)CCCNC(=O)c1ccc(N2CCCC2=O)cc1`, the “activity, negative = inhibition” value was -1.44%.
`C#CCCCO/N=C1/C[C@@H](O)[C@@H](O)[C@@H]2[C@@H]3C(=O)N(C4CCCCC4)C(=O)[C@H]3CC[C@@H]12` was tested, and the AC50 was 3.16 µM (active).
`O=C(Nc1ccc2ccccc2c1)[C@@H]1C[C@H]1[C@@H](NP(=O)(c1ccccc1)c1ccccc1)c1ccccc1` was tested, and the “activity, negative = inhibition” value was -44.6%.
`O=C1c2ccccc2-c2ccc(N(Cc3ccc(Br)cc3)Cc3ccc(Br)cc3)cc21` was tested, and the activity, negative = inhibition was 3.02% [at 11.4 µM].
`N#C/C(=C\Nc1ccccn1)C(=O)C1CC1` gave an activity, negative = inhibition of -9.43% [at 11.4 µM].
In the case of `COc1ccc(-n2c(=O)c(-c3cccs3)nc3cncnc32)cc1`, the “activity, negative = inhibition” value is reported as -28.3%.
With `CC(C)c1ccc(C(=O)CC2(O)C(=O)N(CN3CCOCC3)c3ccccc32)cc1` (configuration not stated) the AC50 was 8.91 µM (active).
Molecule `COc1ccc(/C=N/NC(=O)c2ccn[nH]2)cc1COc1ccc(Cl)cc1` has an activity, negative = inhibition of -16.8% [at 2.29 µM].
In the case of `COCCn1c(=O)c(-c2cccc(C#N)c2)nc2cnc(N3CCNCC3)nc21`, the AC50 is reported as 20 µM (active).
For `O=C(O)c1ccc(C(=O)c2ccccc2)c(C(=O)O)c1`, the activity, negative = inhibition was -42.2% [at 11.4 µM].
In the case of `Cn1nnnc1SCc1ccc(C(=O)Nc2ccc(Br)cc2)cc1`, the “activity, negative = inhibition” value is reported as -23%.
For `O=c1c(-c2cccs2)nc2cnc(N3CCNCC3)nc2n1Cc1cccs1`, the AC50 was 2.51 µM (active).
In the case of `N#Cc1nc(COc2ccccc2Cl)oc1NCc1ccco1`, the AC50 is reported as 5.01 µM (active).
`COc1ccc(OC)c(NC(=O)[C@H]2CC=CC[C@H]2C(=O)O)c1` was tested, and the “activity, negative = inhibition” value was -12%.
`CCn1c2ccccc2c2cc(NS(=O)(=O)c3ccccc3C)ccc21` was tested, and the AC50 was 1 µM (active).
With `Cc1cn2c(-c3ccncc3)nnc2s1` the “activity, negative = inhibition” value was -17.7%.
`CC(=O)N1CCC2(CC1)CCN(c1cccc(-c3ccccc3)c1)CC2` was tested, and the “activity, negative = inhibition” value was -17.6%.
`CO[C@@H]1COC(=O)CC=C[C@@H](C)[C@@H]2C=C[C@@H](O)[C@@H](COC(=O)C/C=C\[C@H]1C)O2` gave an activity, negative = inhibition of -26.7% [at 11.4 µM].
For `O=C1C2C3C=CC(C3)C2C(=O)N1/N=C/c1cn(Cc2ccccc2)c2ccccc12` (configuration not stated), the activity, negative = inhibition was -22.4% [at 11.4 µM].
`CCn1nnnc1SCC(=O)NC1CCCC1` was tested, and the “activity, negative = inhibition” value was -18.8%.
In the case of `Cc1cc(C)nc(NN2C(=O)/C(=C/c3ccccc3)SC2=S)n1`, the “activity, negative = inhibition” value is reported as -9.13%.
`O=C(NCc1ccc(Cl)cc1)c1ccc(Cl)cc1[N+](=O)[O-]` was tested, and the AC50 was 12.6 µM (active).
With `COc1ccc(-n2c(=O)c(-c3cn(C)c4ccccc34)nc3cnc(OC)nc32)cc1` the AC50 was 1.58 µM (active).
For `O=C(Cn1nnc(-c2ccccc2)n1)OCc1ccccc1`, the “activity, negative = inhibition” value was -7.55%.
For `CC(=O)N1CCC(=O)N(C(C)C)c2ccccc21`, the “activity, negative = inhibition” value was 7.06%.
`CCCCc1ccc(-c2csc(/C(C#N)=C/c3ccc(C)o3)n2)cc1` was tested, and the AC50 was 12.6 µM (active).
For `O=C(Nc1ncc(Cc2cccc(Cl)c2)s1)C1=NCCN1`, the “activity, negative = inhibition” value was -16.4%.
`COc1ccccc1CN1CCC2(CC1)CCN(C(C)=O)CC2` was tested, and the “activity, negative = inhibition” value was -8.53%.
`CC[C@]1(C)CC(=O)NC1=O` was tested, and the AC50 was “inactive”.
In the case of `COc1c(NC(C)=O)c2ccccc2c2ccccc12`, the “activity, negative = inhibition” value is reported as -28.7% [at 11.4 µM].
With `CCn1c(CCNC(=O)c2ccccc2Cl)n[nH]c1=S` the “activity, negative = inhibition” value was -19.4%.
With `Cc1cc2c(cc1C)NC(c1nc3ccccc3[nH]1)C1=C(CC(C)(C)CC1=O)N2` (configuration not stated) the AC50 was 12.6 µM (active).
With `Cc1nc2cnc(Oc3ccccc3)nc2n(Cc2cccs2)c1=O` the AC50 was 10 µM (active).
For `COc1ccc(F)cc1S(=O)(=O)NC(Cc1ccccc1)C(N)=O` (configuration not stated), the AC50 was 15.8 µM (active).
With `Cc1cc(C)n(-c2nc(Nc3ccccc3C)nc(-n3nc(C)cc3C)n2)n1` the AC50 was 7.94 µM (active).
With `CC(=O)N1CCC2(CC1)CCN(c1ccc(-c3ccccc3)cc1)CC2` the “activity, negative = inhibition” value was -3.64%.
With `CC1=CC(=C2C(=O)c3ccccc3C2=O)C=C(C)N1Cc1ccco1` the AC50 was 14.1 µM (active).
`CCC(=S)/C=C1\Sc2ccccc2N1CCCS(=O)(=O)O` was tested, and the “activity, negative = inhibition” value was 19.1%.
Work on `Cc1nc(SCC(=O)Nc2c(C)nn(C)c2C)c2cnn(-c3ccccc3)c2n1` yielded an activity, negative = inhibition of -11.2% [at 2.29 µM].
In the case of `COC(=O)c1nc(NC(=O)c2ccccc2)n[nH]1`, the “activity, negative = inhibition” value is reported as -13.8%.
In the case of `CCCn1c(=O)c2[nH]c(-c3ccc(OCC(=O)NCCN)cc3)nc2n(CCC)c1=O`, the AC50 is reported as 2.51 µM (active).
With `CC(CCc1ccccc1)NS(=O)(=O)c1ccccc1` (configuration not stated) the AC50 was “inactive”.
With `O=C(O)c1ccccc1-c1ccccc1C(=O)Nc1ccc2c(c1)Cc1cc(F)ccc1-2` the activity, negative = inhibition was -16.4% [at 11.4 µM].
In the case of `O=C(CN1C(=O)c2ccccc2S1(=O)=O)Nc1ccccc1`, the “activity, negative = inhibition” value is reported as 12.5%.
In the case of `CC(C)(C)c1ccccc1OCCN1CCCC1`, the “activity, negative = inhibition” value is reported as -16.4%.
`Cc1ccc(C)c(NC(=O)c2ncn[nH]2)c1` was tested, and the AC50 was 14.1 µM (active).
For `CC1CN(C(=O)c2cc3c(s2)CCC3)CC(C)O1` (configuration not stated), the “activity, negative = inhibition” value was 12.9%.
`CCN(CC)c1ccc(NC(=O)c2cccc(F)c2)c(C)c1` was tested, and the activity, negative = inhibition was 2.35% [at 2.29 µM].
`CCN1C(=O)[C@H]2[C@H]3[C@H](O)[C@H](O)C/C(=N/O[C@@H]4O[C@@H](COC(C)=O)[C@@H](OC(C)=O)[C@@H](OC(C)=O)[C@H]4OC(C)=O)[C@H]3CC[C@@H]2C1=O` was tested, and the activity, negative = inhibition was -8.67% [at 11.4 µM].
Molecule `O=C(NC(=S)Nc1ccc(Br)cn1)c1cncc(Br)c1` has an activity, negative = inhibition of -24.4% [at 2.29 µM].
In the case of `Cc1ccc(C(=O)Oc2cc(C)n(C)c(=O)c2)cc1`, the “activity, negative = inhibition” value is reported as -2.99%.
`CC1CN(C(=O)COc2ncnc3ccccc23)CC(C)O1` (configuration not stated) was tested, and the “activity, negative = inhibition” value was -15.3%.
`N/C(=N\OC(=O)Cc1ccc(Cl)cc1)c1cccnc1` was tested, and the AC50 was 0.794 µM (active).
With `CN1CCN(CCc2ccc(Cl)c(Cl)c2)CC1` the “activity, negative = inhibition” value was -3.98%.
With `CNC(=O)[C@H](C)[C@@H]1C[C@@]1(C)[C@@H](NC(=O)OCc1ccccc1)c1ccccc1` the AC50 was 2.51 µM (active).
With `Cc1nnc(SCC(=O)Nc2nccs2)[nH]c1=O` the AC50 was “inactive”.
`O=C(O)C1CCCCC1C(=O)Nc1ccccc1Cl` (configuration not stated) was tested, and the “activity, negative = inhibition” value was 2.92%.
In the case of `CC[N+](C)(CC)CCN1C(=O)c2ccccc2S1(=O)=O`, the “activity, negative = inhibition” value is reported as 6.19% [at 11.4 µM].
For `Oc1[nH]c2ccccc2c1/C=N/c1nccs1`, the AC50 was 15.8 µM (active).
For `OC[C@H]1NC[C@H](O)[C@@H](O)[C@H]1O`, the “activity, negative = inhibition” value was -7.16%.
`Cc1cccc(NC(=O)CSc2nnc(-c3ccco3)c(-c3ccco3)n2)c1C` was tested, and the AC50 was 15.8 µM (active).
`O=c1c2c(-c3cccs3)csc2ncn1-c1ccc(Br)cc1` was tested, and the activity, negative = inhibition was -3.71% [at 2.29 µM].
With `C[C@H](CN(C)C)C(=O)c1ccccc1C(=O)O` the activity, negative = inhibition was -12.4% [at 11.4 µM].
In the case of `CC1=C(C(N)=O)C(c2ccccc2)n2nc(-c3ccncc3)nc2N1` (configuration not stated), the AC50 is reported as 11.2 µM (active).
For `COc1ccc(CNc2ncncc2-c2c(C)noc2C)c(OC)c1`, the AC50 was 1.26 µM (active).
`CCCCCC/C(C)=C1/SC(=S)NC1=O` showed an activity, negative = inhibition of -11.2% [at 2.29 µM].
With `c1ccc(-c2ccc3c(c2)c2c4n3CCN=C4CCC2)cc1` the “activity, negative = inhibition” value was -17.2%.
`CCCSc1nc(C)cc(C)c1S(=O)(=O)c1ccccc1C` was tested, and the “activity, negative = inhibition” value was -17.7%.
In the case of `COC(=O)[C@@]1(Cc2ccc(F)cc2)[C@H]2c3cc(C(=O)N(C)C)n(Cc4ccc(C)c(F)c4F)c3C[C@H]2CN1C(=O)c1ccccc1`, the AC50 is reported as 0.794 µM (active).
`CC(C)[C@@H](OCc1ccccc1)[C@H](C)/C=N\OC[C@@H](O)[C@@H]1O[C@@H]2OC(C)(C)O[C@@H]2[C@H]1O` was tested, and the activity, negative = inhibition was -28.7% [at 11.4 µM].
